Screens: PubChem, NMMLSC
Rab2 wt GTP – changes GTP binding to wildtype dog Rab2A, up or down | P61105 | GST-Rab2 wt beads, Bodipy-GTP binding, flow cytometry | GTP binding activity, % at 10 µM | 0.19% of 190,000 active | AID 760;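 active = GTP binding activity at least 20 points away from 100%, either lowered or raised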;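 note: 0% = beads with excess unlabeled GTP and 100% = no-compound control corrected for plate trend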
Rab7 wt modul – dog Rab7 wildtype GTP binding, inhibitors and activators; GST-Rab7 beads, fluorescent GTP binding, flow cytometry; actives lie on both sides; untreated = 100%, excess cold GTP = 0%; GTP binding activity (percent of control), % at 10 µM; 0.055% of 190,000 active; AID 758;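 active = fluorescent GTP binding to Rab7 beads changed by at least 20 points from the 100% baseline, either direction, mostly lower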;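 note: median green fluorescence of bound Bodipy-FL-GTP per Rab7 bead population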
Cdc42 wt GTP – human Cdc42 wildtype GTP binding change, either direction; GST-Cdc42 beads, Bodipy-GTP binding, flow cytometry; actives lie on both sides; percent activity (GTP binding), % at 10 µM; 0.2% of 190,000 active; AID 761;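 active = percent activity GTP binding at least 20 points away from the 100% baseline, either down as inhibitor or up as activator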;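 note: median bead fluorescence of bound Bodipy-FL-GTP at 100 nM; 0% = excess unlabeled GTP control and 100% = no compound control; below 100% means less GTP binding so inhibitor and above means activator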
Target sequence (P60953 whole entry, looked up): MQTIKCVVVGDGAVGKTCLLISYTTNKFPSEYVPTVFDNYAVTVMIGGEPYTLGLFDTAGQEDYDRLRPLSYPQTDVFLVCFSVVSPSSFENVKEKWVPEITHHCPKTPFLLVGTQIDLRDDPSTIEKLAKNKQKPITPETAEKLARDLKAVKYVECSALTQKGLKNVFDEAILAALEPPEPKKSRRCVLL
Rac1 wt GTP bind – alters GTP binding to wildtype human Rac1. P63000. GST-Rac1 beads, fluorescent GTP binding, flow cytometry; actives lie on both sides; 0 = cold GTP competed, 100 = untreated. GTP binding activity (% of control), % at 10 µM. 0.27% of 190,000 active. AID 757;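 active = GTP binding activity at least 20 points away from the 100% control level, either lower or higher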
Rac1 act GTP bind – alters GTP binding to activated mutant human Rac1; AID 764; 0.11% of 190,000 active; GST-Rac1 activated beads, fluorescent GTP binding, flow cytometry; actives lie on both sides; 100% means binding = to untreated wells; percent activity (GTP binding), % at 10 µM;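 active = GTP binding at least 20 percentage points away from the 100% baseline, in either direction, so actives lie on both sides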
HRas wt GTP bind – changes GTP binding to wildtype human HRas; GST-Ras wt beads, Bodipy-FL-GTP binding, flow cytometry; actives lie on both sides; AID 759; P01112; 0.14% of 190,000 active; GTP binding activity, % at 10 µM;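 active = GTP binding activity at least 20% away from the 100% baseline, either lowered as inhibitor or raised as activator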;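 note: 0% = unlabeled GTP competition control and 100% = no-compound control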
Target sequence (P01112 whole entry, looked up): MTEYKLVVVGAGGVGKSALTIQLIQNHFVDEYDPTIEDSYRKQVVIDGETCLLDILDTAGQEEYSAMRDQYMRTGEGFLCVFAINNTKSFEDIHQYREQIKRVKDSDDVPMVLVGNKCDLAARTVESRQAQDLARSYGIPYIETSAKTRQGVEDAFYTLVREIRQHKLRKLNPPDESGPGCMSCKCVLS
* hit, by the source's call; ? = inconclusive; [ ] = remark or other dose. Hits are enriched below; roughly 0.37% of the tested compounds scored in any of these assays.

SMILES | Rab2 wt GTP | Rab7 wt modul | Cdc42 wt GTP | Rac1 wt GTP bind | Rac1 act GTP bind | HRas wt GTP bind
Cc1ccc(OCCn2cnc3cc([N+](=O)[O-])ccc3c2=O)cc1 | 79* | 100 | 79* | 90 | 87 | 82
CCOC(=O)Cn1nnnc1C(C(C)C)N(Cc1cccs1)Cc1cc2cc(C)ccc2[nH]c1=O (stereo unspecified) | 93 | 95 | 75* | 97 | 94 | 95
COc1ccc(Cn2c(N)c(C#N)c3nc4ccccc4nc32)cc1 | 97 | 99 | 99 | 99 | 97 | 96
COc1cccc(CC(NC(C)=O)C(=O)NC2CCN(S(=O)(=O)c3ccc4ccccc4c3)CC2)c1 (stereo unspecified) | 102 | 100 | 103 | 104 | 98 | 101
FC(F)(F)c1cccc(NC(=S)NNC(=S)NCc2ccccc2)c1 | 84 | 86 | 81 | 80 | 80* | 86
Cc1nc(NC(=O)c2cccs2)ccc1Br | 97 | 96 | 95 | 100 | 97 | 97
O=C(Cc1c(O)c2ccccc2[nH]c1=O)NC1CCCCCC1 | 100 | 99 | 103 | 103 | 99 | 101
CCOC(=O)c1c(NC(=O)CSc2nnc(Cc3ccccc3)o2)sc(C(C)=O)c1C | 103 | 96 | 103 | 102 | 99 | 103
Clc1ccc(CNc2ccc3nnc(-c4ccccc4)n3n2)cc1 | 97 | 94 | 98 | 98 | 97 | 97
Cn1c(C(=O)OCC(=O)NCc2ccco2)cc2sccc21 | 100 | 98 | 101 | 105 | 99 | 99
O=C(Nc1c(F)cccc1F)c1cnc(N2CCN(c3ccccn3)CC2)c2ccccc12 | 97 | 101 | 103 | 131*[activator] | 106 | 101
COc1ccc(Nc2nc(Nc3ccc(OC)cc3OC)nc(N3CCN(C)CC3)n2)c(OC)c1 | 101 | 96 | 101 | 108 | 99 | 101
COc1ccc(/C=C(/NC(=O)c2cccc([N+](=O)[O-])c2)C(=O)O)cc1 | 99 | 99 | 100 | 99 | 97 | 97
Cc1nc(-c2ccccc2)sc1C(=O)NN | 120*[activator] | 104 | 125*[activator] | 128*[activator] | 114 | 118
CN(C)S(=O)(=O)c1cccc(NC(=O)c2cc3c(=O)n4ccccc4nc3s2)c1 | 87 | 93 | 96 | 91 | 96 | 89
COc1cccc(-n2c(SCC(=O)NCCC3=CCCCC3)nc3n[nH]c(C)c3c2=N)c1 | 76* | 87 | 75* | 88 | 89 | 73*
c1ccc2oc(-c3csc(N4CCOCC4)n3)cc2c1 | 94 | 97 | 92 | 96 | 97 | 95
Nc1c(S(=O)(=O)c2cccc(Cl)c2)c2nc3ccccc3nc2n1/N=C/c1ccc(O)c(O)c1 | 76* | ? | 63* | 79* | 80 | 63*
CC1CCCN(c2ccc3nc4ccccc4c(=O)n3n2)C1 (stereo unspecified) | 81 | 96 | 84 | 78* | 87 | 80
Cc1ncc(CC(=O)n2cc(C(=O)c3cc(F)ccc3O)cn2)s1 | 97 | 97 | 97 | 99 | 98 | 98
OC(CNCCc1ccc(Cl)cc1)COc1ccc2ccccc2c1 (stereo unspecified) | 78* | 90 | 77* | 81 | 77* | 80
CC(C)CC(=O)NC(=S)Nc1ccccc1C(=O)Nc1ccccc1 | 96 | 93 | 99 | 97 | 98 | 96
CC(C)CNC(=O)c1cccc(NC(=O)C(C)C)c1 | 97 | 96 | 103 | 96 | 98 | 100
Cc1cc(=O)[nH]c2c(N=Nc3ccc(O)cc3)c(N)nn12 | 64* | 84 | 60* | 56* | 79* | 63*
O=C(Nc1ccc(S(=O)(=O)N2CCCC2)cc1)c1cccs1 | 97 | 103 | 96 | 98 | 94 | 101
SMILES | Rab2 wt GTP | Rab7 wt modul | Cdc42 wt GTP | Rac1 wt GTP bind | Rac1 act GTP bind | HRas wt GTP bind
Cc1cc(OC(F)F)ccc1NC(=O)Nc1ccc([N+](=O)[O-])cc1 | 99 | 100 | 97 | 101 | 100 | 101
CCOc1cc(/C=N/NC(=O)CN2CCCCC2)ccc1OCc1cccc(Cl)c1 | 98 | 100 | 104 | 103 | 99 | 99
COC(=O)c1cccc(NC(=O)c2nn(C)c(=O)c3ccccc23)c1 | 79* | 92 | 73* | 72* | 81 | 77*
CCC/C=N/NC(=O)c1cccc(Br)c1 | 102 | 103 | 91 | 98 | 93 | 96
Cc1cc(C)n2nc(SCCOc3ccccc3)nc2n1 | 83 | 93 | 82 | 78* | 88 | 84
CCc1cccc(C)c1NC(=S)NCC(c1cccnc1)N1CCOCC1 (stereo unspecified) | 98 | 102 | 97 | 102 | 97 | 98
O=[N+]([O-])c1cc(-c2ncccn2)c([N+](=O)[O-])s1 | 92 | 101 | 81 | 95 | 76* | 96
COc1ccc(-c2cc(C#N)nc(N3CCNCC3)n2)cc1 | 127*[activator] | 113 | 131*[activator] | 131*[activator] | 131*[activator] | 125*[activator]
COc1ccc(/C=N/Nc2ncnc3sc(C)c(C)c23)cc1 | 96 | 97 | 93 | 96 | 95 | 96
Cc1ccc(S(=O)(=O)ON=C2CCN(S(=O)(=O)c3ccccc3)CC2)cc1 | 97 | 99 | 95 | 97 | 97 | 97
O=S(=O)(Nc1cc(Sc2ncn[nH]2)c(O)c2ccccc12)c1ccccc1 | 91 | 91 | 95 | 78* | 89 | 92
O=C(NCc1cccs1)c1cnc2ccccn2c1=O | 98 | 100 | 101 | 103 | 96 | 99
CSc1ccccc1NC(=O)NCCCl | 100 | 105 | 100 | 103 | 98 | 99
CNc1ncc(C(=O)c2ccccc2)s1 | 99 | 99 | 101 | 101 | 99 | 102
CN1CCc2nc3ccc(Cl)cc3c(-c3ccccc3Cl)c2C1 | 91 | 95 | 79* | 91 | 95 | 93
CC1=NN(c2ccc(Cl)c(C(=O)O)c2)C(=O)/C1=C\c1ccc(-c2ccc(C(=O)O)cc2)o1 | 88 | 91 | 87 | 89 | 87 | 90
O=[N+]([O-])c1ccccc1/C=C/C=N/n1c(-c2ccco2)n[nH]c1=S | 82 | 84 | 76* | 77* | 75* | 80
COCCNC(=S)Nc1cc(OC)c(OC)cc1C#N | 59* | 86 | 60* | 57* | 80 | 67*
Cn1nc(C(=O)NCc2cccnc2)c2ccccc2c1=O | 99 | 96 | 96 | 100 | 98 | 98
CC(C)(CO)CNC(=O)c1ccc(OC2CCN(C(=O)C3CC3)CC2)cc1 | 99 | 105 | 93 | 96 | 94 | 98
COc1cc(/C=N/NC(=O)c2cc3ccccc3cc2O)ccc1OCCN1CCCCC1 | 86 | 88 | 97 | 97 | 76* | 85
